Structures are written as SMILES. Active and inactive are the calls of the source.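 How the source made its calls, unless noted: active means fluorescence slope higher than the sample average by over 3 SD (cut at about -0.22 in these data, passing the limit was not always enough); inactive means the rest.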

One may read the inhibition as the relative decrease from the control value, in per cent.

A short description of test [1]: inhibitors of TNFa-induced NFkB p65 translocation, primary screen, imaging, HUVEC, MLSMR starter and 10KST1 sets (AID 438;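 active means inhibition above 20% together with a positive visual image hit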;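 further: compound added about 3h40 before a 20 min TNFalpha stimulation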;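 on inhibition: signal is the nuclear over cytoplasmic p65 intensity ratio per well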). As to conditions: HUVEC TNFa-induced p65 nuclear translocation; cell count: measured here: nuclei count (cytotoxicity indicator), at 2.08 µM unless noted; inhibition: at 2 µM, stronger effect = higher value unless noted.
Test [2] can be described thus: inhibitors of E-selectin induction by TNFa, primary screen, imaging, HUVEC, immunofluorescence, MLSMR starter and 10KST1 sets (AID 487;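 active means visually confirmed hit in the image check and inhibition above 20%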;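 on inhibition: signal is fraction of cell area covered by stained E-selectin grains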;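 on nuclei count: 100% = median nuclei count of all wells on the same plate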). As to conditions: HUVEC TNFalpha-induced E-selectin immunofluorescence imaging, at 2 µM; inhibition: stronger effect = higher value; nuclei count: measured here: cell number, toxicity.
The nature of test [3]: DUSP6 inhibitors restoring Erk phosphorylation by chemical complementation, primary imaging in DUSP6-transfected HeLa (AID 609;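 active means compounds giving at least 50% inhibition in the cell-based MKP-3 phosphatase rescue imaging test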;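 on inhibition: phospho-Erk level distribution per well compared with pooled transfected vehicle control wells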). The note with it: HeLa MKP-3 transfected, phospho-Erk imaging KS statistic, at 10 µM.
The target in test [4] is Dual specificity protein phosphatase 6 (Homo sapiens) (UniProt Q16828). The description is as above. The note with it: HeLa MKP-3 transfected, phospho-Erk imaging KS statistic, at 10 µM, stronger effect = higher value.
Test [5] concerns the target Voltage-gated potassium channel subunit beta-2 (Rattus norvegicus) (UniProt P62483). Kind of test: KvBeta enzyme negative modulators, primary screen, biochemical, NADPH fluorescence (AID 622).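 Further: slope of raw intensity against log time taken from 70 to 1610 s.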 As to conditions: recombinant KvBeta, 4-cyanobenzaldehyde reduction, at 10 µM, stronger effect = higher value.
The target is the same in test [6]. Put plainly: KvBeta positive modulators, primary screen, biochemical, NADPH fluorescence (AID 623;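 active means NADPH fluorescence slope more negative than the mean of all samples by about 3 SD, 99.7% confidence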;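 further: fluorescence intensity change per second fitted from 20 to 320 s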). The note with it: Recombinant KvBeta, NADPH fluorescence decrease slope, 10 min; at 10 µM; stronger effect = lower value.
Test [7] addresses Muscarinic acetylcholine receptor M4 (Homo sapiens) (UniProt P08173). Kind of test: compounds altering M4/GIRK thallium flux, either direction, primary screen, M4 allosteric agonist project, cell-based, HEK293 M4/GIRK, BTC-AM (AID 625;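 active means fluorescence slope after compound addition differing from the mean of all tested samples at 99.7% confidence, mostly higher but some lower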;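 further: thallium influx through GIRK channels coupled to M4 in HEK293 cells with BTC-AM dye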). The note with it: at 10 µM, actives lie on both sides.
Test [8] is described as follows: inhibitors of larval lipid processing in zebrafish, primary screen, whole organism, PED6 fluorescence, gall bladder and intestine (AID 686;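 active means a full or partial loss of lipid-probe fluorescence in the fish gall bladder, intestine or both, judged by eye; inactive means no fluorescence loss, or compound toxic to the fish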;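 further: larvae 5 to 7 days old with five fish per well; signal comes from phospholipase A2 cleavage of quenched PED6 carried via bile; overnight exposure to compound and PED6 before scoring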). As to conditions: Zebrafish larvae PED6 lipid processing, fluorescence scoring.
A short description of test [9]: inhibitors of Chlamydomonas gravitaxis, primary screen, whole organism, Chlamydomonas reinhardtii, WT vs cilia-less mutant, absorbance, 96-well (AID 463189;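 active means inhibition at or above 50% relative to wild type and mutant plate controls; inactive means inhibition below 50%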;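 further: 0% = wild type cc124 cells in DMSO and 100% = ciliumless bld1 mutant cells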). The note with it: OD600 absorbance, 2 days, at 10 µM, stronger effect = higher value.
The nature of test [10]: inhibitors of mutant huntingtin aggregation, primary screen, imaging, exon1htt(103Q)mCFP cells, high-content imaging (AID 483;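 active means visual image review flags a hit and inhibition of aggregation exceeds 20%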;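 further: compound exposure lasted 3 days before fixation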;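 on nuclei count: percent of the per-plate median nuclei count of sample wells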). As to conditions: exon1htt(103Q)mCFP cell line, aggregate imaging, at 2 µM; inhibition of aggregation: stronger effect = higher value; nuclei count: measured here: cell count, toxicity.
The target in test [11] is Alpha-2C adrenergic receptor (Homo sapiens) (UniProt P18825). Kind of test: modulators of alpha2C/GIRK thallium flux, primary screen, cell-based, HEK293 alpha2C/GIRK1/2 (AID 624;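 active means fluorescence slope after compound addition differing from the mean of all screened samples at 99.7% confidence, in either direction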;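 further: slope of fluorescence ratio to pre-addition baseline per second over 15 to 24 s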). As to conditions: thallium flux BTC fluorescence, at 10 µM, actives lie on both sides.
Test [12] in a line: inhibitors of Sendai virus-induced IRF3 signaling, primary screen, TLR/RLR signaling modifier project, cell-based, Sendai virus stimulus, luciferase, 10K MLSCN set (AID 602276;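 active means inhibition at or above 50% at 10 µM; inactive means inhibition below 50%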;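 further: firefly luciferase from ISG56 promoter only with Renilla not read in this screen; 0% = Sendai virus plus DMSO and 100% = medium plus DMSO without virus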). The note with it: HEK293 RL24 IRF3 luciferase reporter, at 10 µM, stronger effect = higher value.
The nature of test [13]: inhibitors of poly I:C-induced TLR3 signaling, primary screen, cell-based, poly I:C stimulus, luciferase, 10K MLSCN set (AID 602277;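 active means inhibition of the reporter signal at or above 50%; inactive means inhibition below 50%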). The note with it: HEK293-TLR3 RL24 IRF3 luciferase reporter, at 10 µM, stronger effect = higher value. A general note: In a reporter assay the amount or activity of a reporter protein is the signal.
Where [14] appears, read: measured here: cell density z-score.
Setting [15] is: measured here: nuclear c-Myc green intensity z-score.
[16] abbreviates: measured here: nuclear pErk red intensity z-score, stronger effect = higher value.

Chain of Voltage-gated potassium channel subunit beta-2 (Rattus norvegicus) (P62483 whole entry, looked up): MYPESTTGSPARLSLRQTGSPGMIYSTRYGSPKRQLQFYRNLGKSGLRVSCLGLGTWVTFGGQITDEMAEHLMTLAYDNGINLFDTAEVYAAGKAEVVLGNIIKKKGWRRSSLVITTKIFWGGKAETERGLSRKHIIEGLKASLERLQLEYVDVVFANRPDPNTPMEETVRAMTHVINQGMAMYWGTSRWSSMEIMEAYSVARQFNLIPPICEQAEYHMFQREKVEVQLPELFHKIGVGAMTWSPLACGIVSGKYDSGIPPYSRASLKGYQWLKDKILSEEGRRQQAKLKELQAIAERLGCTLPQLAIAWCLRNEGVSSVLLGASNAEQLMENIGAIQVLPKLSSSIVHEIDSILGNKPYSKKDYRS
Chain of Dual specificity protein phosphatase 6 (Homo sapiens) (Q16828 whole entry, looked up): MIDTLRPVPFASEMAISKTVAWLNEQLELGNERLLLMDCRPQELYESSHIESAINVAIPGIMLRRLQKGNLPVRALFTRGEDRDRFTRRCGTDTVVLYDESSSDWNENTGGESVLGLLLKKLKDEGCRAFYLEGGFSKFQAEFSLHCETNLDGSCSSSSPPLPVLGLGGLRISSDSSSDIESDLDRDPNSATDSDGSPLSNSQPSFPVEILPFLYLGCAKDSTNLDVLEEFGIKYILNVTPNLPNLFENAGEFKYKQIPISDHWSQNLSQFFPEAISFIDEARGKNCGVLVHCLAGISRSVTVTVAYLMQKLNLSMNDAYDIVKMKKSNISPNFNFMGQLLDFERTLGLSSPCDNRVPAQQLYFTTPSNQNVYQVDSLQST
Chain of Muscarinic acetylcholine receptor M4 (Homo sapiens) (P08173 whole entry, looked up): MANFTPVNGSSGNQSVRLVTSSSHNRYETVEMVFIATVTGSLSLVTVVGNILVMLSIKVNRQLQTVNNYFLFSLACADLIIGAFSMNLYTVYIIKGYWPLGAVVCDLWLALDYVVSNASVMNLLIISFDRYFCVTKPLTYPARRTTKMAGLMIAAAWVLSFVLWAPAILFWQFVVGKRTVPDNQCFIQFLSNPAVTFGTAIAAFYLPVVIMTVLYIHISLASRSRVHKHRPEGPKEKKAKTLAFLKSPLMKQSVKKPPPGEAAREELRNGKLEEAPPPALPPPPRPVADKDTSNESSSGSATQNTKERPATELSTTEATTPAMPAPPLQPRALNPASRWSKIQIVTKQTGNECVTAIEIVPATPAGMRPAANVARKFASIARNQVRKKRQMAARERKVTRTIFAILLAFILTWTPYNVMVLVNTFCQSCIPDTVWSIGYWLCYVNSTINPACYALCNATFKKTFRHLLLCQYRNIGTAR
Chain of Alpha-2C adrenergic receptor (Homo sapiens) (P18825 whole entry, looked up): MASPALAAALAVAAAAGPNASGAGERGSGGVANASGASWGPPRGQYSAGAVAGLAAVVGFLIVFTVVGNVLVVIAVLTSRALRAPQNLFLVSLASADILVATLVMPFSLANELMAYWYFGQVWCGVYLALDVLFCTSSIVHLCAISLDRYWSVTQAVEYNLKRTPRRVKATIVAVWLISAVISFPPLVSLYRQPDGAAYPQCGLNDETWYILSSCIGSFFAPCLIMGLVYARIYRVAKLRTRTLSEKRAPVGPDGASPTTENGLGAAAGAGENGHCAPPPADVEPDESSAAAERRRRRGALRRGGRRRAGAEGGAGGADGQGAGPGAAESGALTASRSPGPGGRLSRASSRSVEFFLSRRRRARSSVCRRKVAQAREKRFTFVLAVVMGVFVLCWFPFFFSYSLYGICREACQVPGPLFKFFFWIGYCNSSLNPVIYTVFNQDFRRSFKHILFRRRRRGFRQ

`CC1(c2ccccc2)NCCN2C(=O)CSC21` (configuration not stated): in test [1], the cell count came out at 632. Moreover, the inhibition is 2.3% (inactive) in [1], 32.4% (inactive) in test [2], 1.12% (inactive) in [4] and 8.43% (inactive) in test [9]. In addition, in test [2], the nuclei count came to 147%. Besides, the z-score in test [3] (setting [14]) was 1.05; in [3] (setting [15]), -0.953; in test [3] (setting [16]), -0.166. Besides, the fluorescence slope in test [5] is -0.477 (inactive); in test [7] it was 0.00532 (inactive). For the same molecule, in [6], the NADPH fluorescence slope is -6.1e-05 (inactive). Also, the molecule was classed as inactive in test [8].

As to `CC1CN=C(Nc2ccc(N(C)C)cc2)S1` (configuration not stated), in [1], the cell count is 666. The inhibition is 0.8% (inactive) in test [1], -22.4% (inactive) in test [2], 3.49% (inactive) in [4] and 9.45% (inactive) in test [9]. The molecule further showed a nuclei count in test [2] of 136%. Besides, the values for the z-score in [3] (setting [14]), in test [3] (setting [15]) and in test [3] (setting [16]) were -0.332, 0.426 and -0.395, respectively. The fluorescence slope in test [5] was -0.464 (inactive); in test [7] it was 0.00379 (inactive). For the same molecule, the NADPH fluorescence slope in [6] is -5.1e-05 (inactive). The molecule was called inactive in test [8].

Molecule `Cc1nn(Cc2ccccc2Cl)c(Cl)c1C(=O)OCC(=O)NCc1ccco1` gave a cell count in [1] of 459. Further, the inhibition in test [1] is -14% (inactive); in test [2], -20.7% (inactive); in test [12] it was 5.25% (inactive); in [13], -0.539% (inactive). Moreover, the inhibition of aggregation in test [10] was 3.2% (inactive). For the same molecule, the nuclei count in [10] worked out at 105%; in [2], 112%. Further, the fluorescence slope in [5] is -0.605 (inactive). In addition, the NADPH fluorescence slope in [6] was -1.7e-05 (inactive). The slope in test [11] was 0.00264 (inactive).

The molecule `Cc1nc2ccccc2c(=O)n1-c1ccc(F)cc1` gave a cell count in test [1] of 321. Also, the inhibition in [1] is -5% (inactive); in test [2], -36.4% (inactive); in test [12] it was 7.2% (inactive); in test [13], 36.9% (inactive). In addition, in [10], the inhibition of aggregation was 7.1% (inactive). Also, the nuclei count in test [10] and in test [2] was 111% each time. Moreover, the fluorescence slope in [5] was -0.456 (inactive). For the same molecule, the NADPH fluorescence slope in test [6] is 4.9e-06 (inactive). In test [11], the slope is 0.00327 (inactive).

With `CCOC(=O)C1=C(C)OC(N)=C(C(=O)OCC)[C@@]12C(=O)N(CC(N)=O)c1ccccc12`, the cell count in test [1] was 465. Further, the inhibition was -6.3% (inactive) in test [1], -219% (inactive) in test [2], -0.624% (inactive) in test [4] and 5.83% (inactive) in test [9]. Further, the nuclei count in [2] came to 186%. Moreover, the values for the z-score in [3] (setting [14]), in test [3] (setting [15]) and in test [3] (setting [16]) were -0.479, -0.527 and -0.153, respectively. Further, the fluorescence slope in test [5] was -0.445 (inactive); in test [7], 0.00512 (inactive). Besides, the NADPH fluorescence slope in test [6] was -5.7e-05 (inactive). For the same molecule, the outcome in [8] was inactive.

In test [1], `Nc1c(C(=O)NCc2ccco2)c2nc3ccccc3nc2n1Cc1ccc(F)cc1` gave a cell count of 678. Moreover, the inhibition in test [1] was 12.5% (inactive); in [2], -9% (inactive); in test [4] it was -7.67% (inactive); in test [9], 34.8% (inactive). This molecule showed a nuclei count in test [2] of 108%. Besides, the results for the z-score in test [3] (setting [14]), in test [3] (setting [15]) and in test [3] (setting [16]) were 0.15, 1.06 and -0.878, respectively. The fluorescence slope is -0.236 (inactive) in test [5] and 0.00698 (inactive) in [7]. In addition, the NADPH fluorescence slope in test [6] is -1e-05 (inactive). In addition, the result in [8] was inactive.

As for `CCCN(CC#CCO)CCC`, the cell count in [1] stood at 701. The inhibition in test [1] was 11.7% (inactive); in test [2], -121% (inactive); in test [4], -11.4% (inactive); in [9], -2.44% (inactive). The nuclei count in test [2] amounted to 162%. Moreover, the z-score came to 0.317 in [3] (setting [14]), 1.4 in test [3] (setting [15]) and 0.749 in test [3] (setting [16]). The figures for the fluorescence slope in [5] and in test [7] were -0.448 (inactive) and 0.00435 (inactive), respectively. The NADPH fluorescence slope in [6] is -4.9e-05 (inactive). Moreover, the call in [8] was inactive.
